# Measured values taken from the supplement of paper PMC8728848.
# This is one part of a sample in which the strongest signals are shown more often than they occur.
# Key:
# Assay in all cases: glycan array binding signal (z-score within array); higher = stronger binding
# Conditions in all cases: glycan notation: IUPAC condensed, linker removed
# [1] = target: Fuc(a1-2)Gal(b1-3)[Fuc(a1-4)]GlcNAc(b1-2)Man(a1-3)[Fuc(a1-2)Gal(b1-3)[Fuc(a1-4)]GlcNAc(b1-2)Man(a1-3)]Man(b1-4)GlcNAc(b1-4)GlcNAc
# Method in brief: (§1)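 Glycan array binding is given as a within-array Z-score, which can be read as non-binding when negative. The arrays, 3228 of them, came from the Consortium for Functional Glycomics database and were retained only where the protein sequence was available. Z-scores were averaged across arrays of the same protein sequence at different concentrations or buffers and across linkers.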
# [2] = target: Fuc(a1-2)Gal(b1-4)Fuc(a1-3)]GlcNAc(b1-2)Man(a1-3)[Fuc(a1-2)Gal(b1-4)[Fuc(a1-3)]GlcNAc(b1-2)Man(a1-6)]Man(b1-4)GlcNAc(b1-4)GlcNAc
# Method in brief: as §1
# [3] = target: Fuc(a1-2)Gal(b1-4)GlcNAc
# Method in brief: as §1
# [4] = target: Fuc(a1-2)Gal(b1-4)[Fuc(a1-3)]GlcNAc(b1-2)[Fuc(a1-2)Gal(b1-4)[Fuc(a1-3)]GlcNAc(b1-4)]Man(a1-3)[Fuc(a1-2)Gal(b1-4)[Fuc(a1-3)]GlcNAc(b1-2)Man(a1-6)]Man(b1-4)GlcNAc(b1-4)GlcNAc
# Method in brief: as §1
# [5] = target: Fuc(a1-2)Gal(b1-4)[Fuc(a1-3)]GlcNAc(b1-3)Gal(b1-4)[Fuc(a1-3)]GlcNAc(b1-3)Gal(b1-4)[Fuc(a1-3)]GlcNAc
# Method in brief: as §1
# [6] = target: Fuc(a1-2)Gal6S(b1-4)Glc6S
# Method in brief: as §1
# [7] = target: Fuc(a1-2)[GalNAc(a1-3)]Gal
# Method in brief: as §1
# [8] = target: Fuc(a1-2)[GalNAc(a1-3)]Gal(b1-3)GalNAc(a1-3)[Fuc(a1-2)]Gal(b1-4)GlcNAc
# Method in brief: as §1
# [9] = target: Gal(a1-3)Gal(b1-4)GlcNAc(b1-2)Man
# Method in brief: as §1
# [10] = target: Gal(a1-3)Gal(b1-4)[Fuc(a1-3)]GlcNAc(b1-2)Man(a1-3)[Gal(a1-3)Gal(b1-4)[Fuc(a1-3)]GlcNAc(b1-2)Man(a1-6)]Man(b1-4)GlcNAc(b1-4)GlcNAc
# Method in brief: as §1
# [11] = target: Gal(a1-4)Gal(b1-4)Glc
# Method in brief: as §1
# [12] = target: Gal(b1-3)GlcNAc(a1-6)Gal(b1-4)GlcNAc
# Method in brief: as §1
# [13] = target: Gal(b1-3)GlcNAc(b1-3)Gal(b1-4)GlcNAc(b1-2)Man(a1-3)[Gal(b1-3)GlcNAc(b1-3)Gal(b1-4)GlcNAc(b1-2)Man(a1-6)]Man(b1-4)GlcNAc(b1-4)GlcNAc
# Method in brief: as §1
# [14] = target: Gal(b1-4)GlcNAc(b1-2)Man(a1-6)[Man(a1-3)]Man(b1-4)GlcNAc(b1-4)GlcNAc
# Method in brief: as §1
# [15] = target: Gal(b1-4)GlcNAc(b1-3)Gal(b1-4)GlcNAc(b1-2)Man(a1-3)[Gal(b1-4)GlcNAc(b1-3)Gal(b1-4)GlcNAc(b1-2)Man(a1-6)]Man(b1-4)GlcNAc(b1-4)GlcNAc
# Method in brief: as §1
# [16] = target: Gal(b1-4)GlcNAc(b1-3)Gal(b1-4)GlcNAc(b1-2)[Gal(b1-4)GlcNAc(b1-3)Gal(b1-4)GlcNAc(b1-6)]Man(a1-6)[Gal(b1-4)GlcNAc(b1-3)Gal(b1-4)GlcNAc(b1-2)Man(a1-3)]Man(b1-4)GlcNAc(b1-4)GlcNAc
# Method in brief: as §1
# [17] = target: Gal(b1-4)GlcNAc(b1-3)Gal(b1-4)GlcNAc(b1-2)[Gal(b1-4)GlcNAc(b1-3)Gal(b1-4)GlcNAc(b1-6)]Man(a1-6)[Gal(b1-4)GlcNAc(b1-3)Gal(b1-4)GlcNAc(b1-2)Man(a1-3)]Man(b1-4)GlcNAc(b1-4)[Fuc(a1-6)]GlcNAc
# Method in brief: as §1
# [18] = target: Gal(b1-4)GlcNAc(b1-3)Gal(b1-4)GlcNAc(b1-3)Gal(b1-4)GlcNAc
# Method in brief: as §1
# [19] = target: Gal(b1-4)GlcNAc(b1-3)Gal(b1-4)GlcNAc(b1-3)Gal(b1-4)GlcNAc(b1-2)Man(a1-3)[Gal(b1-4)GlcNAc(b1-3)Gal(b1-4)GlcNAc(b1-3)Gal(b1-4)GlcNAc(b1-2)Man(a1-6)]Man(b1-4)GlcNAc(b1-4)GlcNAc
# Method in brief: as §1
# [20] = target: Gal(b1-4)GlcNAc(b1-3)Gal(b1-4)GlcNAc(b1-3)Gal(b1-4)GlcNAc(b1-3)Gal(b1-4)GlcNAc(b1-3)Gal(b1-4)GlcNAc(b1-2)Man(a1-3)[Gal(b1-4)GlcNAc(b1-3)Gal(b1-4)GlcNAc(b1-3)Gal(b1-4)GlcNAc(b1-3)Gal(b1-4)GlcNAc(b1-3)Gal(b1-4)GlcNAc(b1-2)Man(a1-6)]Man(b1-4)GlcNAc(b1-4)[Fuc(a1-6)]GlcNAc
# Method in brief: as §1
# [21] = target: Gal(b1-4)GlcNAc(b1-3)Gal(b1-4)GlcNAc(b1-3)GalNAc
# Method in brief: as §1
# [22] = target: Gal(b1-4)GlcNAc(b1-3)[Fuc(a1-3)GlcNAc(b1-6)]Gal(b1-4)Glc
# Method in brief: as §1
# [23] = target: Gal(b1-6)Gal
# Method in brief: as §1
# [24] = target: Gal3S(b1-4)[Fuc(a1-3)]Glc6S
# Method in brief: as §1
# [25] = target: Gal6S(b1-3)GlcNAc
# Method in brief: as §1
binder,measurement,setting,value
"Erv46-EDTA (Saccharomyces cerevisiae), P39727 (protein) MKFLVNVALVFMVVYISYIYAAAPEHHHHHHDYDIPTTENLYFQGAMDSVVTRPQLVVDRDRHAKLELNMDVTFPSMPCDLVNLDIMDDSGEMQLDILDAGFTMSRLNSEGRPVGDATELHVGGNGDGTAPVNNDPNYCGPCYGAKDQSQNENLAQEEKVCCQDCDAVRSAYLEAGWAFFDGKNIEQCEREGYVSKINEHLNEGCRIKGSAQINRIQGNLHFAPGKPYQNAYGHFHDTSLYDKTSNLNFNHIINHLSFGKPIQSHSKLLGNDKRHGGAVVATSPLDGRQVFPDRNTHFHQFSYFAKIVPTRYEYLDNVVIETAQFSATFHSRPLAGGRDKDHPNTLHVRGGIPGMFVFFEMSPLKVINKEQ",glycan array binding signal (z-score),[1],0.467
same,glycan array binding signal (z-score),[2],3.11
same,glycan array binding signal (z-score),[3],-0.508
same,glycan array binding signal (z-score),[4],2.34
same,glycan array binding signal (z-score),[5],-0.775
same,glycan array binding signal (z-score),[6],0.075
same,glycan array binding signal (z-score),[7],-0.619
same,glycan array binding signal (z-score),[8],-0.454
same,glycan array binding signal (z-score),[9],0.805
same,glycan array binding signal (z-score),[10],2.74
same,glycan array binding signal (z-score),[11],0.54
same,glycan array binding signal (z-score),[12],-0.279
same,glycan array binding signal (z-score),[13],0.126
same,glycan array binding signal (z-score),[14],-0.001
same,glycan array binding signal (z-score),[15],4.93
same,glycan array binding signal (z-score),[16],2.71
same,glycan array binding signal (z-score),[17],2.65
same,glycan array binding signal (z-score),[18],0.66
same,glycan array binding signal (z-score),[19],3.36
same,glycan array binding signal (z-score),[20],1.81
same,glycan array binding signal (z-score),[21],2.4
same,glycan array binding signal (z-score),[22],-0.11
same,glycan array binding signal (z-score),[23],-0.241
same,glycan array binding signal (z-score),[24],0.233
same,glycan array binding signal (z-score),[25],-0.805
